Compound activity from PubChem.
Ba/F3 V617F tox = reduce viability of Ba/F3 cells dependent on JAK2V617F | AID 1446 | actives 1.1% (n = 220,000) | inhibition, % at 5.6 µM | Ba/F3 EpoR-JAK2V617F viability, ATP luminescence;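 active means inhibition above the campaign mean plus 3 SD over all tested compounds, cut at about 24% in these data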;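 further: cytokine-independent growth of Ba/F3 cells driven by EpoR plus mutant JAK2; 0% = DMSO-treated cells and 100% = JAK inhibitor I control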
KLF5 inh = kruppel-like factor 5 inhibition | DLD-1 KLF5 promoter-luciferase reporter, luminescence | inhibition, % at 5 µM | actives 0.23% (n = 290,000) | AID 1700;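 active means inhibition above a per-plate limit of that plate's mean compound inhibition plus 3 SD, cut at about 60% in these data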;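 further: 0% = DMSO wells and 100% = LY294002 at 200 µM; higher means less KLF5 promoter-driven luciferase light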
BaF3 tox = reduces parental Ba/F3 cell viability, JAK2V617F counter-screen | actives 1.1% (n = 220,000) | CellTiter-Glo ATP luminescence | AID 1486 | inhibition, % at 5.6 µM;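 active means inhibition above a per-campaign cutoff, the mean inhibition of all tested compounds plus 3 SD, cut at about 27% in these data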;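 further: 0% = DMSO wells and 100% = JAK Inhibitor I control wells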
IEC-6 tox = counter-screen for KLF5 inhibitors: cytotoxicity in IEC-6 cells | IEC-6 cytotoxicity, luminescence viability | inhibition, % at 5 µM | actives 0.78% (n = 290,000) | AID 1825; in the data active means inhibition above about 22%;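 further: 0% = plate median of test compound wells and 100% = cytotoxic reference compound wells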
APP transl inh = APP translation inhibition | SH-SY5Y APP 5'UTR-luciferase reporter, luminescence | inhibition, % at 2 µM | actives 0.82% (n = 190,000) | AID 1285;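 active means inhibition above a set limit, derived from the sample mean plus 3 SD, cut at about 45% in these data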
Numbers without * were called inactive; . = no result shown; ! = not active in a repeat. Compounds with a hit are over-represented: about 1.8% of the library has one in this group of screens.

SMILES	Ba/F3 V617F tox	KLF5 inh	BaF3 tox	IEC-6 tox	APP transl inh
c1ccc(C[n+]2cccc3c4ccccc4ccc32)cc1	97*	6	79*	3	2
O=C(CN1CCN(S(=O)(=O)c2ccccc2)CC1)Nc1ccc([N+](=O)[O-])cc1	-2	-2	2	2	-6
CN1/C(=C\C(=O)c2cncc(Br)c2)C(C)(C)c2ccccc21	62*	-32	70*	-2	-1
CCCCOC(=O)C[N+](C)(C)CCOC1CC2CCC1(C)C2(C)C (stereo not drawn)	54*	-14	58*	2	-24
Cn1c(=N)n(CC(=O)c2ccc(Cl)c(Cl)c2)c2ccccc21	.	41	.	11	.
O=C1C(NS(=O)(=O)c2ccc(Br)cc2)=C(N2CCCCC2)C(=O)c2ccccc21	.	-36	.	1	.
C[N+](C)(CC#Cc1ccccc1)CC(=O)c1ccccc1	-1	-9	11	-2	-16
CCc1ccc(-c2csc(NC(=O)COC(=O)CCc3nc4ccccc4s3)n2)cc1	0	-66	6	-10	-107
Nc1c(Cl)ncnc1NCCc1ccc(O)cc1	5	-20	29*	6	.
Cc1cc(/C=c2\sc3nc4ccccc4n3c2=O)c(C)n1-c1ccc(C(=O)O)cc1	4	-10	0	-8	-19
OCCNC(=S)Nc1cc(Cl)cc(Cl)c1	2	5	3	3	.
CCN(CC)c1ccc(/C=N/NC(=O)CCC(=O)NCc2ccccc2)c(O)c1	-1	26	6	2	52*
COc1ccc(NC(=O)CC2C(=O)N(C)C(=S)N2Cc2ccc3c(c2)OCO3)cc1 (stereo not drawn)	-1	-8	4	-2	21
Cc1ccc(NC(=S)/N=C(\N)Nc2nc(C)c3cc(C)c(C)cc3n2)cc1C	15	-4	38*	-1	8
CC(=O)n1c(Cl)c(NC(=O)CCl)c2ccccc21	3	-23	4	0	75*
Cc1cccc(OCC(O)Cn2c(=N)n(CCN3CCCCC3)c3ccccc32)c1 (stereo not drawn)	25*	-18	55*	6	-2
Cn1c2c(c(=O)[nH]c1=O)C(c1cccc(O)c1)C1=C(N2)c2ccccc2C1=O (stereo not drawn)	35*	2	16	2	28
CCCc1nnc(NC(=O)CCC(=O)NCCc2ccc(OC)c(OC)c2)s1	-3	-32	-4	-1	73*
O=C(O)c1cccc(N=C2NC(=O)C(CO)(CO)S2)c1	.	-42	.	2	.
O=C(CCCn1c(=S)[nH]c2cc3c(cc2c1=O)OCO3)N1CCN(c2ncccn2)CC1	64*	5	57*	-3	-7
Cn1cc(S(=O)(=O)N2CCN(c3cccc(Cl)c3)CC2)c(=O)n(C)c1=O	1	0	2	-1	.
CCc1c(C)c(C#N)c2nc3ccccc3n2c1-n1nc(C)cc1C	-2	4	0	1	-20
O=C(COC(=O)CCc1c[nH]c2ccccc12)NC(c1ccccc1)c1ccccc1	0	-25	76*	-5	13
CCC(C)N=C1Sc2nc3ccc(C)cc3cc2CN1CCOC (stereo not drawn)	-4	-20	6	-3	-12
O=C(Cn1nc(CNc2ccc(Cl)cc2)[n+]2c1CCCCC2)c1ccc(Br)cc1	-2	10	0	8	-13
SMILES	Ba/F3 V617F tox	KLF5 inh	BaF3 tox	IEC-6 tox	APP transl inh
COc1cc2c(cc1OC)C(c1ccc(N(C)C)cc1)NCC2 (stereo not drawn)	.	-28	.	2	.
COc1cc(OC)cc(-c2nc3nc(C)c(CCC(=O)NCC(OC)OC)c(C)n3n2)c1	3	-11	8	-3	10
Cc1cccc(-n2c3nc(=O)[nH]c(=O)c-3cc3cc([N+](=O)[O-])ccc32)c1	7	-30	9	6	37
COc1cc(/C=N/NC(=O)c2ccccn2)ccc1OC(=O)c1cccs1	.	-66	.	0	.
COc1ccc(-c2cc(C(=O)NN)[nH]n2)cc1OC	-2	-37	-2	1	73*
O=C(C1Cc2ccccc2CN1C(=O)c1ccccc1)N1CCN(c2ccccc2)CC1 (stereo not drawn)	58*	4	47*	1	.
CCCCNC(=O)c1sc(=S)n2c1[nH]c(=O)c1ccccc12	-2	-23	101*	-3	5
Nc1ccc2nc3c(c(Cl)c2c1)CCCC3	17	-26	63*	3	.
CCCCc1nnc(NC(=O)C2CC(=O)N(Cc3ccccc3)C2)s1 (stereo not drawn)	.	-17	.	-3	.
CSc1ccc(/C=N/NC(=O)COc2ccc(Br)cc2Cl)cc1	-2	4	4	-2	-12
